uPA surface inh: qHTS for Inhibitors of Cell Surface uPA Generation; cell surface uPA generation assay, qHTS; 330,000 tested, 0.31% active; Potency, µM (titrated, usually from 38.3 µM), for the others: at the top dose activity change, negative = inhibition, actives largely listed as inhibitors; active = well fitted inhibition curve with a large enough effect; inconclusive = small, poorly fitted or top-dose-only effect; inactive = no such curve, though single readings can be large or run the other way; tested in mouse RAW 264.7 cells; note: % is set by controls: 0 for no effect and ±100 for the full control effect; nearly all actives have a fitted effect of over 55% in size
Rab9 prom act: qHTS Assay for Rab9 Promoter Activators | Huh7 Rab9 promoter-luciferase reporter, luminescence, 24 h | Potency, µM (titrated, usually from 9.22 µM), inactives show at the highest dose activation, negative = inhibition, actives largely listed as activators | 320,000 tested, 2.8% active; note: % of control where 0% means no effect; nearly all actives have a fitted effect of over 60% in size
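Huh7 reporter line, Rab9 promoter upstream of luciferase. Compound exposure 24 h at 37 °C in reduced-serum medium with 10% FBS. Read-out: luminescence.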
FLuc modulator: qHTS profiling assay for firefly luciferase inhibitor/activator using purifed enzyme and Km concentrations of substrates (counterscreen for miR-21 project) | Luciferin 4-monooxygenase (Photinus pyralis), P08659 | purified FLuc, Km substrates, luminescence inhibition | Potency, µM (highest dose often 57.5 µM), without a hit: at the top dose activity change, negative = inhibition, hits mostly inhibitors | 360,000 tested, 6.9% active | AID 588342, 2011;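 note: plate controls were vehicle for no effect and reference inhibitor for full effect; nearly all actives have a fitted effect of over 55% in size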
Target sequence (P08659 whole entry, looked up): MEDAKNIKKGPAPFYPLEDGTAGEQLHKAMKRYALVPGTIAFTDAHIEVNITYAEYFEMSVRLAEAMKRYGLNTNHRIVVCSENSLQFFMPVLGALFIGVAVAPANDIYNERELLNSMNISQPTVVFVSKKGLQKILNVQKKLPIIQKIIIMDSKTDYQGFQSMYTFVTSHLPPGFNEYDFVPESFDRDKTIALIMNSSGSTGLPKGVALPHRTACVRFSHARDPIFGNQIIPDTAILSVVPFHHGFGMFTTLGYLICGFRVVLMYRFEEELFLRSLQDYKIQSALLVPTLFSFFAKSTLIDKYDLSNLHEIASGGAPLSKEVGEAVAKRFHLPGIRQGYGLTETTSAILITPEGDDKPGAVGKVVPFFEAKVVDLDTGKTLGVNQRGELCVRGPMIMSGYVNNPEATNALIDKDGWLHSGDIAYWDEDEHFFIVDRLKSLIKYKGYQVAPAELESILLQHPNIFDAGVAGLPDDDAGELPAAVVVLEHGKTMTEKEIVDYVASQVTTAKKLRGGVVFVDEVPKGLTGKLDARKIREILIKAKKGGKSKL
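Biochemical qHTS of compounds, final roughly 60 µM downward over six points, against 10 nM purified firefly luciferase using Km concentrations of substrates (10 uM D-luciferin, 10 uM ATP) in Tris acetate pH 7.5 buffer; luminescence output.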
ELG1 genotox: qHTS screen for small molecules that induce genotoxicity in human embryonic kidney (HEK293T) cells expressing luciferase-tagged ELG1; HEK293T ELG1-luciferase reporter, luminescence, 16 h; Potency, µM (titrated, usually from 46 µM), without a hit: at the top dose activity change, positive = activation, hits mostly activators; 330,000 tested, 1.3% active; AID 504466, 2011; note: % of control where 0% means no effect; nearly all actives have a fitted effect of over 60% in size
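Genotoxicity was scored as increased ELG1-luciferase reporter signal, measured by ONE-Glo luminescence (30 min, room temperature). Compound or vehicle exposure of the HEK293T reporter cells lasted 16 hr at 37°C.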
SMN2 splice up: qHTS Assay for Enhancers of SMN2 Splice Variant Expression; AID 1458, 2008; HEK293 SMN2-luciferase splicing reporter, luminescence, 30-36 h; Potency, µM (doses to about 46.1 µM), without a hit: at the top dose activity change, positive = activation, actives largely listed as activators; 210,000 tested, 2.8% active; note: % of control where 0% means no effect; nearly all actives have a fitted effect of over 55% in size
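HEK293 cells carry an SMN2 minigene-luciferase reporter in which exon 7 inclusion puts luciferase in frame. Cells were seeded at 2000 cells/well, attached for 10-12 hours, then exposed to compounds for 30-36 hours at 37C before ONE-Glo luminescence.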
NPC1 prom act: qHTS Assay for NPC1 Promoter Activators | Huh7 NPC1 promoter luciferase reporter, 24 h | Potency, µM (titrated, usually from 9.22 µM), inactives show at the highest dose activation, actives largely listed as activators | 320,000 tested, 2.4% active; note: % of control where 0% means no effect; nearly all actives have a fitted effect of over 60% in size
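Stably transfected Huh7 (NPC1 promoter→luciferase), 1500 cells/well in Opti-MEM + 10% FBS, 2 h settle, then compound 24 h at 37 °C. Luminescence after 10 min with Amplite reagent.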
* hit, by the source's call; ? = inconclusive; / = no result given. Shown are actives, neighbours in structure and some others; about 7.3% of the full set was active somewhere. Unless noted, calls come from the whole dose curve; as a rule, active = well fitted curve in the direction sought with a large enough effect; inconclusive = small, poorly fitted or top-dose-only effect, or another doubt; inactive = no such curve, though single readings can be large; an effect the other way counts as inactive or inconclusive. Potency is the fitted concentration of half-maximal effect.

SMILES | uPA surface inh | Rab9 prom act | FLuc modulator | ELG1 genotox | SMN2 splice up | NPC1 prom act
O=C(O/N=C1\CCS(=O)(=O)c2sccc21)c1ccccc1 | 5.2% | 0.2% | 2.69µM* | 1.6% | -10.9% | -5.5%
CCNc1ncc2nc(-c3cc(F)cc(F)c3)c(=O)n(Cc3cccs3)c2n1 | / | / | / | / | 4.7% | /
COc1ccc(-c2csc3nc(-c4ccc(F)cc4)oc(=O)c23)cc1 | / | / | -1.8% | / | -8.8% | /
COc1ccc(C(=O)Nc2ccc(C3CC3(Cl)Cl)cc2)cc1 (configuration not stated) | -7.1% | ? | 1.51µM* | 13.6% | / | 25.0%
Nc1nc(CSC(=S)N2CCOCC2)nc(Nc2ccccc2)n1 | 8.6% | 3.55µM* | 13.5µM* | 20.6µM* | 11.2µM* | ?
Cc1cc(NC(=O)CC2CCCC2)ccc1Br | 1.4% | ? | 19µM* | ? | / | -29.7%
O=C(/C=C/c1ccc(Cl)cc1Cl)Nc1cccc(S(=O)(=O)NC2=NCCCCC2)c1 | -5.3% | 19.2% | 2.39µM* | 5.5% | 14.6% | 21.9%
COc1cc(/C=N/NS(=O)(=O)c2ccc(C)cc2)ccc1OCc1cccc(C(=O)O)c1 | 0.6% | 0.891µM* | 0.426µM* | 20.2% | 3.55µM* | 2µM*
COc1ccc2cc(C(C)=O)c(=O)oc2c1 | -0.7% | -4.5% | -3.3% | 0.9% | 4.9% | -2.0%
CC(C)(C)c1csc(NC(=O)c2ccccc2O)n1 | -3.1% | ? | 0.536µM* | -3.4% | / | ?
CC(C)C(=O)OC1=CN(Cc2ccccc2)S(=O)(=O)c2ccccc21 | / | / | -3.2% | / | / | /
Clc1ccc(/C(Cc2nc3ccccc3[nH]2)=N\Nc2ccccc2)cc1 | 7.9% | 2.82µM* | 13.5µM* | ? | / | 3.55µM*
CCc1ccccc1NC(=O)C1CCCN(c2ncccn2)C1 (configuration not stated) | -2.4% | 1.5% | -0.4% | -2.5% | / | 0.6%
COc1ccc(-c2nn(-c3ccccc3)cc2C(N)=O)cc1OC | 0.4% | 1.8% | 16.9µM* | 2.4% | / | 9.2%
Cc1cccc(CSc2nc3ccncc3n2CC(=O)Nc2ccc(C)c(C)c2)c1 | / | 19.2% | ? | -1.4% | 5.0% | 5.0%
Cc1cccc(NC(=O)CN2C(=O)COc3ccc(S(=O)(=O)N4CCC(C)CC4)cc32)c1C | / | / | -5.2% | / | / | /
Cc1cc(Nc2cccc(C(F)(F)F)c2)nc2ccc(NC(=O)Cc3ccc(Cl)cc3)cc12 | / | / | -0.3% | / | / | /
CC(=O)N1CCCC1c1nc2ccccc2n1Cc1ccccc1F (configuration not stated) | / | / | -11.4% | / | / | /
COc1ccc(N2CCN(c3ncnc4onc(C)c34)CC2)cc1 | / | / | -1.8% | / | / | /
CCOC(=O)c1c(N)sc(C(=O)Nc2ccc3c(c2)OCO3)c1C | -8.5% | 0.1µM* | 0.426µM* | 0.366µM* | -42.9% | 0.316µM*
Cn1c(N)c(C(=O)COC(=O)c2cc(-c3ccco3)nc3ccccc23)c(=O)n(C)c1=O | 10.0% | -3.4% | ? | -6.9% | -22.8% | 0.5%
COc1ccc(Cn2ccc3nc(C)c(C(=O)NCc4ccc(SC)cc4)cc3c2=O)cc1 | / | / | 3.1% | / | / | /
COc1cccc2sc(NNC(=O)COc3ccccc3)nc12 | 5.2% | -0.6% | -0.9% | -2.1% | 5.0% | 3.7%
CCOc1ccc(N=Cc2ccc3ccccc3c2)cc1 | 0.9% | -2.0% | 0.757µM* | 0.3% | / | 12.2%
O=C(CN1CCOCC1)NCCc1ccccc1 | 2.1% | 4.0% | 6.1% | 3.3% | / | 3.0%
SMILES | uPA surface inh | Rab9 prom act | FLuc modulator | ELG1 genotox | SMN2 splice up | NPC1 prom act
Cn1c(C(=O)O)c(CC(=O)Nc2ccc3c(c2)OCCO3)c2ccccc21 | 0.4% | 4.6% | 19µM* | ? | -35.0% | -0.6%
CCCCC(=O)Nc1nnc(SCc2cc(=O)n3cc(C)ccc3n2)s1 | / | / | 4.2% | / | / | /
COCC(=O)Nc1nc(-c2ccc(-c3ccccc3)cc2)cs1 | -3.3% | 0.794µM* | ? | 0.2% | / | 2.24µM*
CN(C)c1ccc(C(=O)Nc2cccc(S(=O)(=O)N3CCCC3)c2)cc1 | -15.4% | ? | 1.69µM* | 1.2% | / | 23.2%
O=C(NN=C1CCCC1)c1ccccc1O | 1.5% | 6.1% | ? | 0.2% | / | -1.2%
C/C(=N/NC(=O)CN1CCN(Cc2ccccc2Cl)CC1)c1ccco1 | -3.6% | -6.2% | 1.6% | -1.7% | / | 1.4%
O=c1[nH]c(SCc2ccccc2F)nc2ccccc12 | 1.7% | 6.4% | 0.3% | 7.7% | / | -1.5%
CN(CC(=O)Nc1cccc(Cl)c1)S(=O)(=O)c1ccc2[nH]c(=O)oc2c1 | 5.4% | -1.9% | 0.6% | 0.1% | / | -2.2%
O=C(O)COc1ccc(/C=C/c2nc3ccc([N+](=O)[O-])cc3s2)cc1 | -2.8% | 3.8% | 4.78µM* | 2.7% | / | 7.3%
CCOc1ccc2nc(SCC(=O)N(C)C3CCS(=O)(=O)C3)[nH]c2c1 (configuration not stated) | 2.8% | 13.6% | -13.4% | 2.0% | / | -3.0%
Cc1ccccc1OCC(=O)N/N=C/c1c(C)nn(-c2ccccc2)c1Cl | -8.1% | -7.7% | ? | -0.4% | 17.1% | -6.2%
O=C(CSc1ncn[nH]1)Nc1nnc(-c2ccccc2)s1 | -23.5% | ? | 21.3µM* | ? | 7.4% | 19.3%
O=C1/C(=C/c2ccco2)SC(=S)N1CC1CCCO1 (configuration not stated) | -7.1% | 21.4% | 16.9µM* | 6.7% | / | -1.8%
CCc1ccc(N2CCn3c2nc2c3c(=O)n(Cc3c(F)cccc3Cl)c(=O)n2C)cc1 | / | / | -1.3% | / | / | /
O=C(Nc1cccc(S(=O)(=O)N2CCOCC2)c1)c1cc2ccccc2o1 | 1.4% | 1.1% | 16.9µM* | -8.2% | / | 0.7%
Cc1ccc(NC(=O)CSc2nnc(-c3cccs3)o2)cc1S(=O)(=O)N(C)C | / | 3.55µM* | 4.2% | ? | ? | ?
CCCOc1cccc(C(=O)NC(=S)Nc2cccc(NC(=O)c3ccccc3Cl)c2)c1 | 7.2% | 0.9% | 2.3% | -2.0% | -17.5% | -7.9%
COc1ccc(-n2nc(C(=O)NCC(=O)N3CCOCC3)c3ccccc3c2=O)c(OC)c1 | -0.7% | -2.6% | 23.9µM* | 4.5% | / | -2.2%
CN(C)CCNC(=O)c1ccc(Cn2c(SCc3ccc(F)cc3)nc3cccnc32)cc1 | / | / | 6.01µM* | / | / | /
O=C(O)c1ccc(Nc2nc3c(s2)CCCC3)cc1 | 13.9% | 0.0398µM* | 0.301µM* | ? | 0.631µM* | -27.8%
CCCOc1ccc(C2Nc3cccc4cccc(c34)N2)cc1 | 1.3% | 4.4% | 10.7µM* | 3.9% | / | 20.3%

Screening data: PubChem BioAssay, National Center for Advancing Translational Sciences (NCATS)
